Screening data as filed in PubChem.
The sample as a whole holds a higher share of hits than the screen did.
VDR inh: inhibitors of human vitamin D receptor | P11473 | Potency, µM, inactives show max response, negative = inhibition, actives largely listed as inhibitors | VDR-SRC2-3 peptide fluorescence polarization, 2 h | AID 504847 | 0.93% of 400,000 active; note: % is set by controls: 0 for no effect and ±100 for the full control effect
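Compounds are added to VDR with labelled SRC2-3 coactivator peptide and held 2 h at room temperature. Inhibition of the VDR–peptide interaction is then read as a change in fluorescence polarization.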
ALOX12 inh: blocks human arachidonate 12S-lipoxygenase; AID 1671190; 1.1% of 580,000 active; purified 12hLO, xylenol orange hydroperoxide absorbance; Potency, µM (series often up to 108 µM), for the others: at the highest dose activity change, negative = inhibition, hits mostly inhibitors; P18054; note: % is set by controls: 0 for no effect and ±100 for the full control effect
Target sequence (P18054 whole entry, looked up): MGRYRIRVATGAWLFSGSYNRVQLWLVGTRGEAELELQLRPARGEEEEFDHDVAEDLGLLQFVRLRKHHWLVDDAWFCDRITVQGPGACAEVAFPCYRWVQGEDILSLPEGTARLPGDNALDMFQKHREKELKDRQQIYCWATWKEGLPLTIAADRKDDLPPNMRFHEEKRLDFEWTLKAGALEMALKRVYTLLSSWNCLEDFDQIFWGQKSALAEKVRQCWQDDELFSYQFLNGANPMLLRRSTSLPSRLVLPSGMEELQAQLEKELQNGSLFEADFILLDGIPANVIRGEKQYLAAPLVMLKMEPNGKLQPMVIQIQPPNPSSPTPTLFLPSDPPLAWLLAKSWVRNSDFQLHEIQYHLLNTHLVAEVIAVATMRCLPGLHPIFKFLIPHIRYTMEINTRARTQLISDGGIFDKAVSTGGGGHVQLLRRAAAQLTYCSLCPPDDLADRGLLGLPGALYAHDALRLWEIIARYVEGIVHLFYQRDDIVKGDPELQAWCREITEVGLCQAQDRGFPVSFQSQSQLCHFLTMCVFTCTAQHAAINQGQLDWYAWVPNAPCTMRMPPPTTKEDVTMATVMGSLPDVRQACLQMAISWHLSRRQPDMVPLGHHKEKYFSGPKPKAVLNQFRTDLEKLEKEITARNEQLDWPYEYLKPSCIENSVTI
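Purified human 12hLO (150 nM final) in 25 mM Hepes, 0.01% Triton X-100, pH 7.0 was preincubated 15 min at room temperature with compound. Then 40 uM arachidonic acid was added, 30 min. Hydroperoxide was read by Fe-XO absorbance ratio 573/405 nm.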
G9a inh: inhibitors of human histone lysine methyltransferase G9a | Potency, µM (series often up to 102 µM), inactives show at the top dose activity, negative = inhibition, actives largely listed as inhibitors | 8.8% of 350,000 active | G9a H3K9 monomethylation, AlphaScreen, 2 h | Q96KQ7; note: % is set by controls: 0 for no effect and ±100 for the full control effect; nearly all actives have a fitted effect of over 75% in size
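AlphaScreen detection with an anti-monomethyl H3K9 antibody quantified product after a 2 h room-temperature reaction containing 500 nM biotinylated H3K9 peptide, 20 µM SAM and 20 nM enzyme, which had been preincubated 15 min with compound.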
Glioma ERSR ind: induces the endoplasmic reticulum stress response in human glioma cells | U87-MG GRP78 promoter luciferase reporter, 16 h | Potency, µM, for inactives: at the top dose activation, usual class: activators | 0.02% of 420,000 active; note: series mostly up to about 76 µM; % of control where 0% means no effect; nearly all actives have a fitted effect of over 35% in size
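Stably transfected U87-MG glioma cells carrying a GRP78-based luciferase sensor; 16 h compound incubation. Luminescence end-point read 10 min after Bright-Glo addition at room temperature.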
Sfp inh: blocks B. subtilis Sfp PPTase activity; Q9F4F7; Biochemical Sfp PPTase activity, qHTS; Potency, µM, inactives show largest response in the series, negative = inhibition, actives largely listed as inhibitors; 3.5% of 310,000 active; AID 1490;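 note: the enzyme is Sfp with the accession as filed and its product quenches rhodamine fluorescence; 0% = enzyme reaction without inhibitor and -100% = no enzyme wells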
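Compounds were incubated with enzyme (final 15 nM) for 15 min at room temperature before substrate addition started the reaction. Fluorescence at 525 nm excitation, 598 nm emission was recorded immediately and after 30 minutes.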
* hit, by the source's call; ? = inconclusive; . = not tested or not shown; [ ] = remark or other dose. Calls come from the whole dose curve; as a rule, active = well fitted curve in the direction sought with a large enough effect; inconclusive = small, poorly fitted or top-dose-only effect, or another doubt; inactive = no such curve, though single readings can be large; an effect the other way counts as inactive or inconclusive. Potency is the fitted concentration of half-maximal effect.

SMILES	VDR inh	ALOX12 inh	G9a inh	Glioma ERSR ind	Sfp inh
N#CC1(NC(=O)COc2ccc(S(=O)(=O)N3CCCC3)cc2[N+](=O)[O-])CCCCC1	5%	-17%	14µM*	-3%	.
CC(=O)Nc1ccc(Nc2ccccc2)cc1	4%	-20%	.	2%	4%
CCC(C(=O)Nc1nc(C)c(C)s1)c1ccccc1 (stereo unspecified)	1%	-19%	-8%[0.501 µM]	-4%	50µM*
COc1cccc(NC(=O)C(OC(=O)c2cnc(C)cn2)c2ccccc2)c1 (stereo unspecified)	-3%	?	45µM*	1%	.
O=C(/C=C/c1ccco1)NC(=S)Nc1ccc(C(=O)O)cc1	-10%	?	10µM*	-4%	56µM*
O=C(CSc1ccc2ccccc2c1)N1CCN(c2ccc(O)cc2)CC1	-8%	?	16µM*	1%	50µM*
Cc1oc2ccn(Cc3ccccc3F)c(=O)c2c1C(=O)NCc1cccc(Cl)c1	.	-2%	.	.	.
CC(C)C[C@@H](CN1CCCC1CN1C(=S)NC[C@@H]1Cc1ccccc1)N1C[C@H](Cc2ccccc2)N(CCc2ccccc2)C1=S (stereo partly specified)	.	40µM*	.	.	.
Cn1c(=O)c2c(nc(NCCc3ccccc3)n2Cc2ccccc2Cl)n(C)c1=O	.	-2%	.	.	.
Cc1ccc(-n2nnc(S(=O)(=O)c3ccc(Cl)cc3)c2C)cc1F	.	-7%	.	.	.
COc1cc(NC(=O)c2ccc(F)cc2)c(OC)cc1NC(=O)CN1CCCCC1	-5%	48%	50µM*	-6%	-10%
CC(=O)C1=C(C)NC(SCC(N)=O)=C(C#N)C1c1ccco1 (stereo unspecified)	-5%	0%	?	-2%	89µM*
Brc1ccc(-c2ccc(CNCc3ccccn3)o2)cc1	-28%	4%	.	3%	-16%
S=c1[nH]nc(-c2ccc(Cl)cc2)n1-c1cccnc1	-21%	?	10µM*	-3%	-18%
CC(=O)/C(=N/Nc1ccccc1C)N1CCOCC1	-10%	-23%	1µM*	-4%	5%
Cc1ccc(CNC(=O)c2ccc(Cn3nc(C)cc3C)o2)cc1	3%	-11%	27%	-6%	14%
COc1cc(C2/C(=C(\O)c3ccc4c(c3)CC(C)O4)C(=O)C(=O)N2CCCn2ccnc2)cc(OC)c1OC (stereo unspecified)	1%	-25%	6%	-1%	5%
CCN1CCc2c(sc(NC(=S)NC(=O)c3ccccc3)c2C#N)C1	79µM*	?	17%[0.0925 µM]	1%	56µM*
Cc1cccc(-c2nc(CN3CCN(C(=O)C4CCCO4)CC3)cs2)c1 (stereo unspecified)	-10%	409%	71µM*	0%	10%
Cc1ccc(C(=O)NC(=S)Nc2ccc(N3CCOCC3)cc2)c(C)c1	-1%	7.9µM*	.	-3%	-8%
NC(=O)COC[C@@H]1CN(CC2CCCCC2)C[C@H]1c1ccncc1	.	80%	.	.	.
Oc1ccc(-c2nc(C3CC3)nc3c2CN(Cc2ccc(C(F)(F)F)cc2)CC3)cc1	.	24%	.	.	.
CN(C)c1ccc(Nc2nc(N)c([N+](=O)[O-])c(N3CCOCC3)n2)cc1	?	-24%	7.1µM*	2%	?
CC(=O)N(c1ccc2oc(=O)sc2c1)S(=O)(=O)c1cccs1	89µM*	?	?	-4%	11µM*
CCn1c(SCC(=O)N/N=C/C=C\c2ccco2)nc2ccccc21	?	?	16µM*	-2%	10µM*
SMILES	VDR inh	ALOX12 inh	G9a inh	Glioma ERSR ind	Sfp inh
CC1CC(C)(C)NC(=S)N1CC(=O)NCc1ccccc1Cl (stereo unspecified)	0%	-12%	?	-1%	7%
COc1ccc(NC(=O)Nc2cccs2)cc1OC	-15%	?	45µM*	-2%	45µM*
O=C(CCCC(=O)NN=Cc1ccc(Cl)cc1Cl)NN=Cc1ccc(Cl)cc1Cl	-2%	0%	.	-6%	.
CC1Cc2ccccc2N1C(=O)c1ccc(N2CCCCC2)c([N+](=O)[O-])c1 (stereo unspecified)	-1%	-24%	32µM*	-1%	-6%
CN(C(=O)COC(=O)CCc1c[nH]c2ccccc12)C(c1ccccc1)c1ccccc1	-16%	0%	13µM*	-1%	18%
Cc1ccc(S(=O)(=O)Nc2ccc3oc(=O)sc3c2)c(C)c1	?	-4%	?	-6%	?
CN(C)c1ccc(NC(=S)NC(=O)/C=C/c2ccco2)cc1	-11%	?	-35%	-4%	13%
Fc1ccc(/C=C2\CCCC3=C2NC(=S)NC3c2ccc(F)cc2)cc1 (stereo unspecified)	.	.	22µM*	.	45µM*
Cc1nn(C)c(C(=O)NC(=S)Nc2ccccc2Br)c1Cl	-4%	?	.	2%	?
Cc1cc(C)c2sc(N(CCN(C)C)C(=O)c3c(F)cccc3F)nc2c1	0%	?	45µM*	-6%	-22%
CCN(CC)c1ncc(C=O)s1	.	-21%	.	.	.
COc1ccccc1NC(=O)c1nc[nH]c1C(=O)Nc1ccccc1OC	2%	-10%	11µM*	-5%	56µM*
Cc1ccc(C)c2[nH]c(=O)c(CN(Cc3nnnn3C3CCCCC3)CC3CCCO3)cc12 (stereo unspecified)	12%	-23%	?	-3%	79µM*
CCN(CC)C(=O)[C@@H]1C[C@H](NC(=O)c2ccc[nH]2)CN1Cc1ccncc1	.	68%	.	.	.
Cc1ccc(N2C(=O)[C@@H]3[C@H](C2=O)C2c4ccccc4C=CN2[C@@H]3C(=O)c2ccco2)cc1 (stereo partly specified)	?	?	3.2µM*	16%	-23%
CN(CCCNC(=O)c1ccncc1)CC(F)(F)F	.	-20%	.	.	.
Cc1ccc(N=c2ssnc2Cl)cc1	28µM*	1.6µM*	1.6µM*	2%	13µM*
Cc1cc2oc(=O)cc(CN3CCCC3)c2cc1Cl	.	6.3µM*	.	-3%	.
CCCC1CCC(=O)O1 (stereo unspecified)	.	4%[176 µM]	.	.	.
O=C(NNC(=O)c1csc(-c2cccnc2)n1)c1ccccc1	1%	0%	.	2%	89µM*
COc1ccc(O)c(C(=O)c2cc(SCC(=O)O)c3nc4sc5c(c4c(=O)n3c2)CCCC5)c1	-6%	35µM*	-33%[12.7 µM]	1%	?
CC(C)c1ccc(S(=O)(=O)N2CCN(C(=O)C3CC(=O)Nc4cc(F)ccc43)CC2)cc1 (stereo unspecified)	.	-2%	.	.	.
Fc1cccc(NCc2ccoc2)c1	-8%	?	40µM*	-3%	13%
CCN(CC)c1ccc(C=Nc2ccc(Nc3ccccc3)cc2)cc1	.	20µM*	.	.	.
COc1ccc(N=C(C)C2=C(O)CSC2=O)cc1	-21%	-12%[57.4 µM]	40µM*	7%	?
Cc1cccc(NC(=O)COC(=O)CCc2nc3ccccc3s2)c1C	.	5%	.	.	.
CCOC(=O)c1c(C)[nH]c(C)c1C(=O)COC(=O)c1ccccc1O	-14%	?	50µM*	-5%	9%
O=C1C2=C(Nc3ccccc3SC2c2ccc(Cl)c(Cl)c2)c2ccccc21 (stereo unspecified)	-10%	-12%	13µM*	-4%	.
CN1CCc2c(sc3c2C(=O)NC(c2cccs2)N3)C1 (stereo unspecified)	-52%	361%	?	3%	0%
C=CC(=O)c1ccc(CCCCCC)cc1	40µM*	.	11µM*	-4%	?
